Screen size: about 2,300 compounds; about 790 (34%) were called active. No rule for the calls is given here. This is one part of the list. Potency and affinity values are given separately.

A short description of this assay: THP-1 cell cytotoxicity, dose response, cytotoxicity control for non-replicating M. tuberculosis project (AID 489025). The note with it: THP-1 cell viability; series mostly up to 40 µM; viability: at the top concentration.
One may read the viability as a read-out of living cells in per cent, often relative to untreated cells. Take `O=C1c2ccccc2C(=O)N1CCOc1ccc(F)cc1`: the “viability” value is 95.2% (inactive). With `Cc1cc(C)cc(OC(=O)CCN2C(=O)c3ccccc3C2=O)c1` the figure was 100% (inactive); with `O=C(c1ccc([N+](=O)[O-])o1)N1CCN(c2nc3ccc(F)cc3s2)CC1`, 106% (inactive); with `COc1cccc2cc(C(=O)c3ccc([N+](=O)[O-])cc3)oc12`, 85.8% (inactive). For `C=CC[n+]1ccn(-c2nc3ccccc3nc2[N-]S(=O)(=O)c2cccs2)c1`, the “viability” value was 110% (inactive).

Consider `CC(=O)CCC1CC(c2ccc(Cl)cc2)=NO1` (stereo unspecified), for which the “viability” value was 103% (inactive). As for `CCCCCCNC(=O)c1ccc(Br)o1`, the “viability” value was 104% (inactive). With `Cc1c(Cl)cccc1NC(=O)C(=O)NNC(=O)c1ccccc1F` the figure was 79.9% (inactive); with `CCOC(=O)c1c(NC(=O)COC(=O)c2ccccn2)sc2c1CCC2`, 97.1% (inactive); with `O=C(Nc1nnc(-c2cc(Cl)ccc2Cl)o1)C1=COCCO1`, 75.8% (inactive). With `O=C(CCN1C(=O)S/C(=C\c2ccc(F)cc2)C1=O)Nc1ccc(C(=O)O)c(O)c1` the figure was 107% (inactive); with `O=C(NNC(=O)c1ncc(Cl)c(Cl)c1Cl)c1ccc(F)cc1`, 92.2% (inactive); with `CC1CCN(CCOCCSc2ccc(Cl)cc2)CC1`, 74% (inactive). As to `COc1ccc2cc(C(=O)NCc3ccccc3)c(=O)oc2c1`, the “viability” value was 103% (inactive). On to `O=C(CCC1CCCC1)NCc1ccccn1`, for which the “viability” value is 107% (inactive). Next, `COc1ccc(NC(=O)COc2ccc3c(c2)CCC3)cc1`: 111% (inactive); `O=C1OC(/C=C/c2ccccc2)=NC/1=C\c1cccnc1`: 119% (inactive); `Cc1ccc(C2=N/C(=C\c3cccnc3)C(=O)O2)cc1`: 117% (inactive). On to `Cc1cccnc1NC(=O)c1c(O)c2ccccc2n(C)c1=O`, for which the “viability” value is 85.8% (inactive).

Consider `C=CCn1c(=O)c(C(=O)Nc2cccnc2)c(O)c2ccccc21`, for which the “viability” value is 103% (inactive). With `Cn1c(=O)c(Oc2ccc(Cl)cc2)c(O)c2ccccc21` the figure was 118% (inactive); with `CCn1c(=O)c(C(=O)Nc2ncccc2C)c(O)c2ccccc21`, 71.2% (inactive); with `COc1cc(C2C3=C(CC(C)(C)CC3=O)OC(N)=C2[N+](=O)[O-])ccc1O` (stereo unspecified), 97.8% (inactive). Next, `CCCCOc1ccc(CSCCN)cc1Cl`: 99.1% (inactive).

Take `O=C1N(c2ccc3c(c2)OCCO3)C(c2ccccc2)C1(F)F` (stereo unspecified): the “viability” value is 117% (inactive). With `NC(=O)COc1ccc2cc(-c3ccc(F)cc3)c(=O)oc2c1` the figure was 119% (inactive). On to `Cc1n[nH]c(=S)n1/N=C/c1ccc(OCc2ccc(Cl)cc2Cl)cc1`, for which the “viability” value is 107% (inactive). With `CN1CCC(O)(c2cccs2)C(C(=O)c2cccs2)C1` (stereo unspecified) the figure was 74.7% (inactive); with `CC1CCN(C(=O)C2COc3ccccc3O2)CC1` (stereo unspecified), 102% (inactive); with `C/C(=N\Nc1nc2ccccc2[nH]1)c1ccc(N2CCOCC2)cc1`, 81.7% (inactive). Next, `CCCn1c(=O)c(C(=O)N/N=C/c2ccccc2F)c(O)c2ccccc21`: 78.5% (inactive); `CCCCN(C/C=C/c1ccccc1OC)Cc1ccccc1`: 88.6% (inactive); `COc1ccc(N2C(=O)CC(Sc3nc4ccccc4s3)C2=O)cc1OC` (stereo unspecified): 108% (inactive). `O=C(COc1cccc2ccccc12)Nc1ccc(Cl)cc1C(=O)O`: the “viability” value was 114% (inactive).

For `CCOc1cccc2cc(C(=O)NC(C)c3ccccc3)c(=N)oc12` (stereo unspecified), the “viability” value was 74.4% (inactive). With `O=C(NCc1cccs1)c1cc(-c2ccc(O)cc2)on1`, the “viability” value is 109% (inactive).

`O=C(OCC(=O)N1CCCCC1)c1cc2ccccc2cc1O`: the “viability” value is 103% (inactive). As to `Cc1cccc(NC(=O)CO/N=C/c2ccc3c(c2)OCO3)c1`, the “viability” value is 92.5% (inactive). Next, `O=C(CN1CCN(c2ccc([N+](=O)[O-])cc2)CC1)Nc1ccccn1`: 74.5% (inactive); `O=C(Nc1ncccn1)c1ccc([N+](=O)[O-])o1`: 91.8% (inactive). With `O=C(NCc1cccs1)c1ccc(Br)o1` the figure was 103% (inactive).

Regarding `Cc1csc(NC(=O)c2cc([N+](=O)[O-])cc([N+](=O)[O-])c2)n1`, the “viability” value is 93.5% (inactive). Take `COc1cccc(COC(=O)c2sc3nc4n(c(=O)c3c2C)CCC4)c1OC`: the “viability” value is 107% (inactive). Next, `O=C(Nc1ccc(-c2nc3ccccc3c(=O)o2)cc1)c1ccco1`: 100% (inactive); `O=C(N/N=C/c1ccc(OC(=O)c2ccco2)cc1)c1ccccn1`: 94.2% (inactive); `CC(C)(C)/C(O)=C/c1nc2ccccc2oc1=O`: 93.4% (inactive). As to `O=C1N/C(=N\c2ccccn2)SC1Cc1ccc(Cl)cc1` (stereo unspecified), the “viability” value is 103% (inactive). With `COc1ccc(/C(=N/O)C(C)(C)NO)cc1` the figure was 90.7% (inactive); with `CO/N=C/CC(=O)c1ccc(OC)cc1`, 96.5% (inactive); with `Cc1cc2nc(CSc3ccc(Cl)cc3)cc(=O)n2[nH]1`, 96.9% (inactive). With `CSCCC(=O)N1CCCC(N2CCN(c3cccc(C(F)(F)F)c3)CC2)C1` (stereo unspecified) the figure was 96.2% (inactive). With `CCC(C)c1ccc(OCCn2ccnc2)cc1` (stereo unspecified), the “viability” value was 76.9% (inactive). With `C/C(=C\C(=O)c1ccncc1)Nc1ccccc1O` the figure was 111% (inactive). Next, `CCOC(=O)c1ccc(NC(=O)CCSCCc2ccccn2)cc1`: 103% (inactive); `Cc1ccc(OCCCCc2c(C)n[nH]c2C)cc1`: 77.8% (inactive); `CC1CCc2c(sc3nc(CSc4ncn[nH]4)[nH]c(=O)c23)C1` (stereo unspecified): 97% (inactive). `CC1CC(C)CN(CCOCCSc2ccc(Cl)cc2)C1` (stereo unspecified): the “viability” value was 73.7% (inactive). Next, `Cc1cc(Cl)ccc1NNC(=O)c1cccs1`: 106% (inactive). With `O=C(c1ccccc1)c1nc[nH]c1C(=O)Nc1ccccc1` the figure was 70.5% (inactive). `CN(C)CCC(=O)N1c2ccccc2Sc2ccc(Cl)cc21`: the “viability” value is 90.3% (inactive). With `O=S1(=O)N=C(N/N=C/C=C/c2ccccc2)c2ccccc21` the figure was 84.3% (inactive); with `COc1ccc(OCc2n[nH]c(=S)o2)cc1`, 103% (inactive); with `CCCCn1c(N)c(-c2nc3ccccc3o2)c2c([N+](=O)[O-])nn(CC)c(=O)c21`, 113% (inactive). With `CCOCC(=O)Nc1ccc(C)c(Cl)c1` the figure was 111% (inactive); with `CSC1=N/C(=C\c2ccc(Br)o2)C(=O)S1`, 118% (inactive). Next, `Cc1ccc(-c2nnc(C)c(N3CCCC3)n2)cc1`: 122% (inactive); `O=C(CN1CCN(c2ccccc2O)CC1)Nc1ccc2c(c1)CCC2`: 82.9% (inactive); `CCOc1ccc(OCCSc2ccc(S(=O)(=O)N3CCN(C)CC3)cn2)cc1`: 76.5% (inactive). As for `CC(C)c1ccc(OCC(=O)NCc2ccccc2)cc1`, the “viability” value is 82.5% (inactive). As to `Cc1cc2cc(CNC(=O)COc3ccccc3)ccc2n1C`, the “viability” value was 107% (inactive). Next, `NC(=O)COC(=O)c1sc2ccccc2c1Cl`: 91.8% (inactive); `Cc1nonc1C(=O)N/N=C/c1ccc([N+](=O)[O-])o1`: 98.2% (inactive).

Regarding `COc1ccc(NC(=O)c2cc3ccccc3o2)cc1`, the “viability” value was 107% (inactive). Next, `Cc1cccc(NC(=O)c2cc3ccccc3o2)c1`: 86% (inactive); `Cc1cc(C(=O)N/N=C/C=C/c2ccccc2)c(C)o1`: 79.3% (inactive). With `O=C(Nc1ccc(Cl)c(Cl)c1)O/N=C/c1ccncc1` the figure was 86% (inactive); with `O=C(NC1CC2CCC1C2)C1COc2ccccc2O1` (stereo unspecified), 94.5% (inactive); with `O=C(NCc1ccccc1)c1cc2ccccc2oc1=O`, 114% (inactive). With `O=C(NCCc1cccc(Cl)c1)c1cc2ccccc2oc1=O` the figure was 111% (inactive). For `O=C(O)c1ccc(-n2nc(C(F)(F)F)c3c2CCCC3)cc1`, the “viability” value is 118% (inactive). With `O=C(COc1ccc2ccccc2c1)Nc1ccncc1` the figure was 101% (inactive). With `S=c1[nH]cnc2sc(-c3ccccc3)cc12` the figure was 75.2% (inactive); with `CCOC(=O)c1csc(COc2ccccc2Cl)n1`, 111% (inactive).

In the case of `Clc1ccccc1OCc1nnc(-c2ccccc2)o1`, the “viability” value is 83.9% (inactive).

`CCn1c(-c2ccco2)nc2ccccc21`: the “viability” value is 121% (inactive). With `COc1cccc(COC(=O)CCNC(=O)c2ccc(Br)cc2)c1OC` the figure was 113% (inactive). Next, `CC(=O)c1ccc(NC(=O)C(Cc2ccccc2)n2cccc2)cc1` (stereo unspecified): 115% (inactive); `Cc1cc(NC(=O)COc2ccccc2)ccc1Cl`: 85.1% (inactive); `O=C(NC1CCCC1)c1cc(-c2cccs2)on1`: 85.4% (inactive). With `O=C(Nc1nnc(C2=COCCO2)o1)c1ccc(Cc2ccccc2)cc1` the figure was 78.6% (inactive); with `Cc1cc(C)c(OCC(=O)Nc2nnc(-c3ccco3)o2)c(C)c1`, 120% (inactive); with `Cc1ccsc1C(=O)OCC(=O)Nc1nnc(-c2ccccc2)o1`, 103% (inactive).

Take `CCOc1cc(-c2nnc(NC(=O)c3ccco3)o2)cc(OCC)c1OCC`: the “viability” value was 76.8% (inactive). With `CCc1ccc(NC(=O)CCc2ccc(C)o2)cc1` the figure was 99% (inactive); with `C=CCn1c(O)c(C(C)=Nc2ccc(C(=O)OCC)cc2)c(=O)[nH]c1=O`, 104% (inactive).

Consider `Oc1ccc2cc(Br)ccc2c1CN1CCCC1`, for which the “viability” value was 95.8% (inactive). Take `Cc1ccc(S(=O)(=O)NCC(=O)OCCOc2cccc(Cl)c2)cc1`: the “viability” value is 116% (inactive). Next, `O=C(Nc1nnc(-c2ccccc2Cl)o1)c1ccco1`: 85.8% (inactive); `O=C(Nc1nnc(-c2ccccc2Cl)o1)c1cccnc1`: 82.8% (inactive).

For `CC(C)OC(=O)c1cc(C(=O)c2cc(Cl)ccc2O)coc1=N`, the “viability” value was 101% (inactive).

As to `COc1c[nH]n(C2CCCCC2)c(=O)c1=O`, the “viability” value is 96.4% (inactive). Next, `Cc1ccc(N=N/C(=C\O)C(=O)c2ccncc2)cc1`: 74% (inactive); `O=C(NNC1CC(=O)N(c2ccccc2)C1=O)c1ccco1` (stereo unspecified): 115% (inactive). With `NC(=O)N/N=C/c1ccccc1OC(=O)c1cc2ccccc2oc1=O`, the “viability” value is 131% (inactive). Next, `Cc1ccc(C(=O)N2N=C(CC(C)C)CC2(O)C(F)(F)F)o1` (stereo unspecified): 101% (inactive); `Cn1nnc(NC(=O)COc2ccc(C3CCCCC3)cc2)n1`: 104% (inactive). Next, `Cc1cc(O)c(-c2cc(O)c(C)cc2O)cc1O`: 95.9% (inactive). With `COc1ccc(-c2nnc(NC(=O)C3=COCCO3)o2)cc1` the figure was 102% (inactive); with `COc1ccc(-c2nnc(SCC(C)C)o2)cc1`, 81.9% (inactive); with `Cc1ccn2nc(S(=O)(=O)Nc3c(F)cccc3F)nc2n1`, 101% (inactive). Turning to `COc1cccc(NC(=O)c2ccc(-c3ccc([N+](=O)[O-])cc3)o2)c1`, the “viability” value was 98.6% (inactive).

As for `CC(=O)Nc1ccc(NC(=O)c2cc([N+](=O)[O-])cc([N+](=O)[O-])c2)cc1`, the “viability” value was 102% (inactive). Turning to `COc1ccc(CNC(=O)c2cc3cccc(O)c3oc2=N)cc1`, the “viability” value is 107% (inactive). Regarding `CCOC(=O)COc1ccc2c(=O)c(-c3ccccc3OC)coc2c1`, the “viability” value was 114% (inactive). With `COC(=O)COc1ccc(-c2nn(C)c(=O)c3ccccc23)cc1` the figure was 86.9% (inactive); with `O=C(CNC(=O)c1ccco1)OCc1ccc(C(=O)Oc2ccccc2)cc1`, 106% (inactive); with `CCOC(=O)c1ccc(NC2OC(=O)c3ccccc32)cc1` (stereo unspecified), 110% (inactive).

As for `CCOC(=O)CC(=O)Nc1ccc(C(=O)OCC)cc1`, the “viability” value is 88.2% (inactive). Next, `c1ccc(C2=Nc3ccccc3OC2)cc1`: 115% (inactive). Next, `Cc1ccnc(NC(=O)CCc2c[nH]c3ccccc23)c1`: 74.2% (inactive); `C/C(=N\Nc1ccc(Cl)cc1)c1ccccn1`: 93.5% (inactive). In the case of `O=C(CCc1c[nH]c2ccccc12)Nc1ncccc1O`, the “viability” value was 126% (inactive). With `CC(C)c1ccc(/C=N/NC(=O)c2ccccn2)cc1` the figure was 91.5% (inactive); with `O=C(N/N=C/c1ccccn1)c1ccccc1`, 70.2% (inactive); with `O=C(N/N=C/c1ccccn1)c1cccc(S(=O)(=O)Nc2ccccc2Cl)c1`, 87.6% (inactive). On to `COc1cc(/C=N/NC(=O)c2ccccn2)ccc1OC(=O)c1cccs1`, for which the “viability” value was 88.8% (inactive).

These data come from PubChem BioAssay AID489025 (Southern Research Specialized Biocontainment Screening …, 2010).
